# Results as given in PubChem BioAssay AID1468 (National Center for Advancing Translational Sciences (NCATS), 2008).
# The whole screen tested about 280,000 compounds, of which about 1,100 (0.39%) were called active. Another 7% or so got no clear call; they are omitted. Calls come from the whole dose curve; as a rule, active = well fitted inhibition curve with a large enough effect; inconclusive = small, poorly fitted or top-dose-only effect, or effect the other way; inactive = flat fitted curve, though single readings scatter. Shown is part of a subset that was picked to be rich in actives.
# Target: Microtubule-associated protein tau (Homo sapiens) (UniProt P10636)
# Sequence (P10636 561-689 P618L limits assumed): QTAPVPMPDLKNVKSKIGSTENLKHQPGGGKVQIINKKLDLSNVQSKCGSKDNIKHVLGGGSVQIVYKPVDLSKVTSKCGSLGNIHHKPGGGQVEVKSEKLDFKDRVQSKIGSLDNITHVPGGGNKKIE
# Assay: qHTS for Inhibitors of Tau Fibril Formation, Fluorescence Polarization; note: nearly all actives have a fitted effect of over 55% in size
# Details: K18 P301L tau heparin fibrillization, Alexa594 FP, 6 h; series mostly up to 57.7 µM; activity, negative = inhibition: at the top concentration
# Text: NIH Molecular Libraries Probe Production Network [MLPCN]
# NIH Chemical Genomics Center [NCGC]
# Assay Provider: Carlo Ballatore, University of Pennsylvania
# The microtubule-associated protein tau is an abundant protein in the axons of neurons that stabilizes microtubules. With its ability to modulate microtubule dynamics, tau contributes directly or indirectly, to key structural and regulatory cellular functions. Particularly important is the influence tau exerts on axonal transport, which allows signaling molecules, trophic factors and other essential cellular constituents to travel along the axons. Under pathological conditions, tau becomes sequestered into insoluble aggregates called neurofibrillary tangles. This phenomenon is believed to have pathological consequences by promoting axonal transport deficits that ultimately lead to synaptic dysfunction and neuronal loss. To identify inhibitors of tau aggregation, a heparin-induced tau fibril formation assay was used that employed a recombinantly expressed fragment of tau, K18 (Q242-E372), bearing a P301L mutation (Gustke et al. 1994; Hong et al. 1998).
# Gustke, N., B. Trinczek, et al. (1994). "Domains of tau protein and interactions with microtubules." Biochemistry 33(32): 9511-22.
# Hong, M., V. Zhukareva, et al. (1998).
# Li, W. and V. M. Lee (2006). "Characterization of two VQIXXK motifs for tau fibrillization in vitro." Biochemistry 45(51): 15692-701.
# von Bergen, M., S. Barghorn, et al. (2001). "Mutations of tau protein in frontotemporal dementia promote aggregation of paired helical filaments by enhancing local beta-structure." J Biol Chem 276(51): 48165-74.
# NCGC Assay Protocol Summary:
# For screening, 2 uL/well human K18 P301L (15 uM unlabeled and 0.24 uM Alexa 594-labeled tau final concentrations) in reagent buffer (100 mM sodium acetate pH 7) was dispensed into black solid 1536-well plates (Grenier) using a solenoid-based dispenser. Following transfer of 23 nL compound or DMSO vehicle by a pin tool, 2 uL/well heparin (20 uM final concentration) in reagent buffer was added and the plate centrifuged 15 s at 1000 RPM. Plates were incubated 6 hr at 37 C and then 1 uL/well ThT (30 uM final concentration) was added. After a 1 hr ambient incubation, the plates were read by an Envision (Perkin Elmer) to monitor Alexa 594 FP (555 nm excitation and 632 nm emission).
# Keywords: NIH Roadmap, MLPCN, MLI, MLSMR, NCGC, qHTS, tau, tauopathies, Alzheimer's disease, fibril, neurodegeneration, aggregation
# % is set by controls: 0 for no effect and ±100 for the full control effect; potency is the fitted concentration of half-maximal effect.
Structure (SMILES),"activity, negative = inhibition",Potency
O=C(Nc1cccc(NC(=O)c2ccc(Br)cc2)c1)c1ccccc1,-12.3% (inactive),
Fc1ccc(Nc2nc(SCc3ccccc3Cl)nc3ccccc23)cc1,,6.31 µM (active)
O=C(COC(=O)c1ccccc1)Nc1cccc(S(=O)(=O)N2CCOCC2)c1,-4.57% (inactive),
FC(F)(F)c1cc(Nc2nc3ccccc3c3nncn23)ccc1Cl,,10 µM (active)
O=C(Nc1ccc(-c2nc3cc(NC(=O)c4ccccc4Cl)ccc3o2)cc1)c1ccccc1Cl,-11.4% (inactive),
Cc1ccc(C)c(N2CCN(c3ccc4cc(S(=O)(=O)N5CCC(C)CC5)ccc4n3)CC2)c1,-6.87% (inactive),
Cc1cccc(NC(=O)Nc2cccc(Oc3c(F)c(F)c(F)c(F)c3F)c2)c1,,8.91 µM (active)
Fc1ccc(CSc2nc(NCc3ccccc3)c3ccccc3n2)cc1,0.594% (inactive),
Nc1ccc2nc3c(=O)[nH]c(=S)[nH]c3nc2c1,,2.24 µM (active)
COc1cccc(NC(=O)NCc2ccc(F)cc2)c1,2.67% (inactive),
Cc1nc(SCCOc2ccc(Cl)cc2)[nH]c(=O)c1Cc1ccccc1,-15.5% (inactive),
COc1cc(/C=N/NC(=O)c2ccccc2)ccc1OS(=O)(=O)c1ccccc1,,35.5 µM (active)
COc1ccc(Cc2nc3ccc(C(=O)NCc4ccccc4C)cc3o2)cc1,-4.5% (inactive),
CCc1ccc(CN(Cc2ccco2)C(=O)COc2ccc(Cl)c(C)c2)cc1,-0.51% (inactive),
O=C(Nc1ccc2ccccc2c1)Nc1ccc2snnc2c1,,11.2 µM (active)
CCCOc1ccc(NC(=O)CC2C(=O)N(c3ccccc3)C(=O)N2Cc2ccco2)cc1 (stereo unspecified),-1.22% (inactive),
COc1ccc(C(=O)Nc2ccccc2C(=O)N/N=C/c2ccc(O)c(OC)c2)cc1,-10.4% (inactive),
COc1ccc2c(c1)c(N1CCCC1=O)c(C(=O)Nc1ccccc1C(F)(F)F)n2C,2.44% (inactive),
COc1ccc(OC)c2sc(N3CCN(C(=O)C4COc5ccccc5O4)CC3)nc12 (stereo unspecified),-6.25% (inactive),
COc1ccccc1CNC(=O)NCc1noc2ccc(C)cc12,1.34% (inactive),
CNc1nc(-c2ccccc2OC)nc2ccccc12,-6.15% (inactive),
COc1ccc(-c2cn3nc(N4CCCC(C(=O)NCCCOC(C)C)C4)sc3n2)cc1 (stereo unspecified),12.2% (inactive),
Cc1ccc(C)c(S(=O)(=O)c2nnn3c2nc(N2CCOCC2)c2sccc23)c1,-0.999% (inactive),
COC(=O)c1scc(-c2ccccc2)c1S(=O)(=O)Nc1ccccc1,-4.44% (inactive),
Cc1cccc(CC(=O)N2CC(=O)Nc3ccc(F)cc3C2c2ccccc2)c1 (stereo unspecified),3.28% (inactive),
O=C(c1cccnc1)N(c1cc2sc(=O)oc2c2ccccc12)S(=O)(=O)c1ccccc1,,17.8 µM (active)

Structure (SMILES),"activity, negative = inhibition",Potency
O=C(O)/C=C/c1cn(-c2ccccc2)nc1-c1cccs1,-2.28% (inactive),
Cc1ccc(C(=O)Nc2ccc(C(=O)O)cc2)cc1S(=O)(=O)Nc1ccccc1,-5.55% (inactive),
CCN(CC(=O)NCCc1ccccc1)S(=O)(=O)c1ccccc1,-6.4% (inactive),
c1ccc(-n2nnnc2N2CCOCC2)cc1,-2.66% (inactive),
COc1ccc(-c2cc(C(F)(F)F)n3nc(-c4ccccc4)cc3n2)cc1OC,-7.35% (inactive),
O=S(=O)(c1ccccc1)c1nc(-c2ccc(Cl)cc2Cl)oc1N1CCCCC1,-1.05% (inactive),
O=C(CCC(=O)N1CC2CCCN2c2ccccc21)NCc1ccccc1Cl (stereo unspecified),5.73% (inactive),
Cc1ccc2sc(N(Cc3cccnc3)C(=O)C3COc4ccccc4O3)nc2c1C (stereo unspecified),-11.1% (inactive),
COC(=O)c1ccccc1NC(=O)c1ccc2c(=O)n3c(nc2c1)CCCCC3,1.03% (inactive),
COc1ccc(-c2nn(-c3ccccc3)cc2/C=C\C(=O)Nc2ccc(C(=O)O)cc2)cc1,-13.7% (inactive),
Cc1ccc(Cn2cc(CCC(=O)NCc3ccc(OC(C)C)cc3)c3ccccc32)cc1,-5.98% (inactive),
c1ccc2c(Nc3ccncc3)nc(-c3ccoc3)nc2c1,2.73% (inactive),
COc1ccccc1N1CCN(C2C(=O)c3ccccc3N2C(C)=O)CC1 (stereo unspecified),1.47% (inactive),
COc1ccc(N(C(=O)c2cccnc2)S(=O)(=O)c2ccc3c(c2)n(C)c(=O)n3C)cc1,-5.86% (inactive),
Cc1ccc(-c2nnc(-c3ccc(NC(=O)c4cccs4)cc3)o2)cc1,-15.2% (inactive),
c1ccc2c(Nc3ccncc3)nc(-c3ccc4c(c3)OCO4)nc2c1,,10 µM (active)
CSc1ncc(Cl)c(C(=O)Nc2ccc(S(=O)(=O)N3CCCC(C)C3)cc2)n1 (stereo unspecified),-18% (inactive),
N#C/C(=C\c1ccccc1C(F)(F)F)C(=O)Nc1ccccc1F,0.663% (inactive),
O=C(NCC(c1cccnc1)N1CCc2ccccc21)c1cccc(C(F)(F)F)c1 (stereo unspecified),0.0255% (inactive),
COc1ccccc1Oc1nc(-c2cccnc2)nc2ccccc12,-11.2% (inactive),
N#C/C(=C\C1=C(N2CCOCC2)C(=C\c2ccccc2)/CC1)C(=O)Nc1ccccc1F,,25.1 µM (active)
COc1ccc(CCNC(=O)c2ccc(-n3c(C)cc4c3CCCC4)cc2)cc1OC,-18.1% (inactive),
Cc1c(C(=O)N2CCCC2)oc2c1-c1nn(CC(=O)NCc3ccc(OC(C)C)cc3)cc1CC2,9.67% (inactive),
O=C(Nc1ccc(Br)cc1)c1ccc(Br)c(S(=O)(=O)NCc2ccccc2)c1,,12.6 µM (active)
Cc1ccc(S(=O)(=O)N2CCCc3cc(NS(=O)(=O)c4cc(C)ccc4C)ccc32)cc1,-9.07% (inactive),
